# Source: PubChem BioAssay (NCATS)
# Results filed as inconclusive are left out. Values without a mark were called inactive. Activity calls are given as the source filed them. Calls come from the whole dose curve; as a rule, active = well fitted inhibition curve with a large enough effect; inconclusive = small, poorly fitted or top-dose-only effect; inactive = flat fitted curve, though single readings scatter.
# Key:
# Assay in all cases: Cytotoxic Profiling of Annotated Libraries Using Quantitative High-Throughput Screening (AID 1296008); note: nearly all actives have a fitted effect of over 60% in size
# Settings in all cases: Five cell lines viability, CellTiter-Glo ATP luminescence, 48-72 h; max response: active compounds read low
# CRL-7250 = normal cell line; test system: CRL-7250
# How it was run: (§1)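 Cytotoxicity was measured as CellTiter-Glo ATP luminescence, read after 10 min at room temperature. Compound treatment of the cells lasted 48 or 72 hr at 37 degrees Celsius in a qHTS format.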
# HEK293 = test system: HEK293
# How it was run: as §1
# HaCat = test system: HaCat
# How it was run: as §1
# KB-3-1 = test system: KB-3-1
# How it was run: as §1
# NIH3T3 = test system: NIH3T3
# How it was run: as §1
# % is set by controls: 0 for no effect and ±100 for the full control effect; potency is the fitted concentration of half-maximal effect.
Compound,max response (CRL-7250) [%],max response (HEK293) [%],outcome (HaCat),max response (KB-3-1) [%],outcome (NIH3T3),outcome (CRL-7250),max response (NIH3T3) [%],max response (HaCat) [%],outcome (KB-3-1),Potency (HaCat)
CC1(C)CC[C@]2(C(=O)O[C@@H]3O[C@H](CO)[C@@H](O)[C@H](O)[C@H]3O)CC[C@]3(C)C(=CCC4[C@@]5(C)C[C@H](O)[C@H](O[C@@H]6OC[C@@H](O)[C@H](O)[C@H]6O)[C@@](C)(CO)C5CC[C@]43C)C2C1 (stereo not given in full),-3.53,-6.93,inactive,9.53,inactive,–,–,–,–,–
CC(C)=CCC[C@](C)(O[C@@H]1O[C@H](CO[C@@H]2OC[C@H](O)[C@H](O)[C@H]2O)[C@@H](O)[C@H](O)[C@H]1O)[C@H]1CC[C@]2(C)[C@@H]1[C@H](O)C[C@@H]1[C@@]3(C)CC[C@H](O[C@@H]4O[C@H](CO)[C@@H](O)[C@H](O)[C@H]4O[C@@H]4O[C@H](CO)[C@@H](O)[C@H](O)[C@H]4O)C(C)(C)[C@@H]3CC[C@]12C,–,3.96,inactive,1.14,inactive,inactive,–,–,–,–
COCC1OC(n2cnc3c(=O)[nH]cnc32)C(O)C1O (stereo not given),–,-3.16,inactive,2.47,–,inactive,-2.27,–,–,–
COc1cc(C(C)=O)ccc1O[C@@H]1O[C@H](CO)[C@@H](O)[C@H](O)[C@H]1O,-12.2,-0.593,inactive,6.72,–,–,0.808,–,–,–
CC1=C2C(=O)C=C(CO[C@@H]3O[C@H](CO)[C@@H](O)[C@H](O)[C@H]3O)[C@@H]2[C@H]2OC(=O)[C@H](C)[C@@H]2[C@@H](O)C1,–,-50.9,–,2.15,inactive,inactive,–,0.75,–,–
Oc1ccc(CC2NCCc3cc(O)c(O)cc32)cc1 (stereo not given),4.94,-11.9,–,1.59,inactive,–,–,1.1,–,–
C=CCc1ccc(O[C@@H]2O[C@H](CO)[C@@H](O)[C@H](O)[C@H]2O)c(O[C@@H]2O[C@H](CO)[C@@H](O)[C@H](O)[C@H]2O)c1,-3.11,-0.299,inactive,–,inactive,–,–,–,inactive,–
CCCNCCOc1ccc(NC(=O)c2c[nH]c3c2C(=O)CCC3)cc1F,-8.08,-31.5,–,6.85,inactive,–,–,-4.5,–,–
C=C1C(OC(C)=O)[C@@]23CCC4[C@](C)(C(=O)O)CCC[C@@]4(C)[C@]2(O)CC[C@H]1C3 (stereo not given in full),1.93,-3.51,inactive,0.958,inactive,–,–,–,–,–
CC1C2=CC(=O)OC2(O)CC2C1CCC1C(C)(C)CCC(O)C21C (stereo not given),-5.55,-27.5,inactive,-9.97,–,–,0.733,–,–,–
COc1cn(-c2ccc(-n3cccn3)cc2F)nc(-c2ccnn2-c2ccccc2)c1=O,1.34,-9.47,–,7.34,inactive,–,–,-2.34,–,–
COc1c2c(c(C)c3c1C(=O)OC3)OC1(C)CC(O)C34OC(O)(CCC3(C)C1C2)OC4(C)C (stereo not given),–,-9.5,inactive,7.14,–,inactive,2.29,–,–,–
C=CC1(C)C=C2CC[C@H]3[C@@](C)(C(=O)O)CCC[C@]3(C)C2CC1 (stereo not given in full),-9.61,2.61,–,5.04,inactive,–,–,3.4,–,–
CCCO[C@@H]1O[C@H](CO)[C@@H](O)[C@H](O)[C@H]1O[C@@H]1OC[C@@H](O)[C@H](O)[C@H]1O,1.31,-4.21,inactive,9.26,–,–,-1.11,–,–,–
O=C(Nc1ccn(Cc2c(F)cccc2C(F)(F)F)n1)c1c(F)cccc1F,-12.9,1.72,inactive,–,–,–,2.19,–,inactive,–
COc1cccc(Cn2ncc3c4sc(S(C)=O)cc4n(C)c3c2=O)c1 (stereo not given),2.15,-7.28,inactive,–,–,–,2.83,–,inactive,–
CC1=COC(OC2OC(CO)C(O)C(O)C2O)C2C(CO)CC(OC(=O)/C=C/c3ccc(O)cc3)C12 (stereo not given),0.792,0.352,–,–,inactive,–,–,1.84,inactive,–
COC(=O)C1C(c2ccc(O)cc2)C(C(=O)O)C1c1ccc(O)cc1 (stereo not given),-7.64,-2.14,inactive,7.92,–,–,-3.05,–,–,–
COc1cc2nc(=NC(=O)c3cccnc3)n3c(c2cc1OC)NCC3,4.99,-3.57,–,–,inactive,–,–,–,inactive,16.4 µM (active)

Compound,max response (CRL-7250) [%],max response (HEK293) [%],outcome (HaCat),max response (KB-3-1) [%],outcome (NIH3T3),outcome (CRL-7250),max response (NIH3T3) [%],max response (HaCat) [%],outcome (KB-3-1),Potency (HaCat)
CC1(C)CC[C@]2(C(=O)OC3OC(CO)C(O)C(O)C3O)CC[C@]3(C)C(=CCC4[C@@]5(C)C[C@@H](O)[C@H](OC6OC(C(=O)O)C(O)C(O)C6O)C(C)(C)C5CC[C@]43C)[C@@H]2C1 (stereo not given in full),2.21,3.34,inactive,7.37,–,–,-4.63,–,–,–
Cc1c(O)cc2c(c1O)COC1(O)CCCOC21 (stereo not given),-4.56,-1.54,–,–,inactive,–,–,-19.1,inactive,–
Cc1cc(C(=O)N2Cc3cnn(C)c3Nc3ccccc32)ccc1CNC(=O)N1CCN(Cc2cc(O)cc(O)c2)CC1,–,-0.745,inactive,–,–,inactive,-0.633,–,inactive,–
COc1cccc(CN(C(=O)CC(C)(C)C)C2CC(C(=O)N3CCNCC3)N(Cc3ccc4c(c3)OCO4)C2)c1 (stereo not given),-4.46,-17.6,inactive,–,inactive,–,–,–,inactive,–
CC/C=C/C=C/C1(C)OC(CC(CO)OC)=CC1=O (stereo not given),-6.3,-18.9,inactive,–,–,–,1.62,–,inactive,–
CC(=O)O[C@@H]1[C@H](O[C@@H]2O[C@H](CO)[C@@H](O)[C@H](O)[C@H]2O)[C@@H](O[C@@H]2O[C@@H](C)[C@H](O)[C@@H](O[C@@H]3O[C@H](CO)[C@@H](O)[C@H](O)[C@H]3O)[C@H]2O)[C@H](OC(=O)[C@]23CCC(C)(C)C[C@H]2C2=CCC4[C@@]5(C)C[C@H](O)[C@H](O[C@@H]6O[C@H](C(=O)O)[C@@H](O)[C@H](O)[C@H]6O)[C@@](C)(C(=O)O)C5CC[C@@]4(C)[C@]2(C)CC3)O[C@@H]1C (stereo not given in full),-5.6,-5.4,inactive,–,inactive,–,–,–,inactive,–
CCC(C)/C=C(C)/C=C/C1=CC2=C(Cl)C(=O)C(C)(OC(C)=O)C(=O)C2=CN1C(CCC(=O)O)C(=O)O (stereo not given),-2.2,-1.69,inactive,–,inactive,–,–,–,inactive,–
O=C(Cc1ccccc1)OC[C@H]1O[C@H](O[C@H]2O[C@H](CO)[C@@H](O)[C@H](O)[C@H]2O)[C@H](O)[C@@H](O)[C@@H]1O,-5.14,4.52,inactive,9.38,–,–,0.692,–,–,–
COc1c2cc(c(O)c1OC)CCCCC(O)CCc1ccc(O)c-2c1 (stereo not given),-1.76,-0.95,inactive,2.35,–,–,-4.18,–,–,–
CCC/C=C/C=C/C1CC(O)C(O)C(=O)C1CO (stereo not given),–,-5.36,inactive,–,inactive,inactive,–,–,inactive,–
CC(=O)OC1CC(=O)C2(C)C3CC4=C(OC(C)CC4=O)OC3(C)CCC2C1(C)C (stereo not given),–,2.23,inactive,–,–,inactive,1.19,–,inactive,–
CC1=CC2=C(C)C(=O)C(C)(O)C(O)C2CO1 (stereo not given),-6.39,-9.93,inactive,5.71,–,–,1.32,–,–,–
CC1=C2CC(=O)C(C)CC/C=C(\C)CC2OC1=O (stereo not given),–,-1.49,inactive,1.48,–,inactive,2.98,–,–,–
COc1ccc(/C=C/C(=O)O[C@@H]2[C@@H](O[C@@H]3O[C@H](CO)[C@@H](O)[C@H](O)[C@H]3O)[C@@H](O)[C@H](O[C@H]3C4C=CO[C@@H](O[C@@H]5O[C@H](CO)[C@@H](O)[C@H](O)[C@H]5O)C4[C@@]4(CO)O[C@@H]34)O[C@H]2C)cc1 (stereo not given in full),-8.31,-3.69,inactive,-1.62,inactive,–,–,–,–,–
CC1=CCC[C@@H]2[C@@](C)(CCc3ccoc3)[C@H](C(=O)O)CC[C@@]12C,-0.266,-0.612,inactive,-0.465,–,–,-9.18,–,–,–
OCC1=C[C@@H](O)[C@@H]2C=CO[C@@H](O[C@@H]3O[C@H](CO)[C@@H](O)[C@H](O)[C@H]3O)[C@H]12,-1.82,0.828,inactive,–,–,–,4.6,–,inactive,–
CC(=O)OCC1OC(O[C@H]2CC[C@@]3(C)C(CC[C@]4(C)C3CC=C3[C@@H]5CC(C)(C)CC[C@]5(C(=O)O)CC[C@]34C)[C@]2(C)CO)C(O)C(O)C1OC1OC(C)C(O)C(OC2OCC(O)C(O)C2O)C1O (stereo not given in full),–,-5.43,inactive,–,inactive,inactive,–,–,inactive,–
Cn1c2ccc(NC(=O)c3ccccc3)cc2c(=O)n2nc(C(=O)O)cc12,–,-1.26,inactive,0.84,inactive,inactive,–,–,–,–
Fc1ccc(-c2c3cccc(C(F)(F)F)c3nn2Cc2ccc(F)cc2Cl)cc1,-3.03,0.746,inactive,-3.04,inactive,–,–,–,–,–
